Where a name gives a salt, the structure may show the parent alone.

This assay deals with MDA-MB-468. Kind of assay: phospho-S6 immunofluorescence (DAPI-normalised), per-plate z-score; higher = higher phospho-S6 signal (less pathway suppression). To be noted: 24 h. The method, then:
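GPCR-targeted compound library (MedChemExpress HY-L006) tested on MDA-MB-468 PTEN-null TNBC cells in 384-well plates at 0.1, 1 or 10 uM, combined with vehicle, GDC0941 450 nM or lapatinib 1 uM, for 24 h. Phospho-S6 (S240/244) immunofluorescence normalised to DAPI and expressed as a per-plate z-score; values are the mean of biological triplicates.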

`O=C(O)Cn1c2c(c3cc(F)ccc31)CN(C(=O)c1cccc3ccccc13)CC2` [Setipiprant] (compound 10 µM): the “phospho-S6 immunofluorescence (z-score)” value reads like this: (co-treatment: GDC0941 450 nM) 0.42; (co-treatment: lapatinib 1 uM) 0.74; (co-treatment: vehicle) -0.03.
On the same counts, the results for `COc1ccc(S(=O)(=O)Nc2c(C)cc(C)cc2C)cc1` (compound 10 µM) are 0.04, -0.37 and -1.05.
On the same counts, the results for `CN1[C@@H]2CC[C@H]1C[C@@H](OC(=O)c1c[nH]c3ccccc13)C2` [Tropisetron (Hydrochloride)] (compound 10 µM) are 0.95, -0.2 and -0.04.
On the same counts, the results for `CCN1CCCC1CNC(=O)c1cc(S(=O)(=O)CC)c(N)cc1OC` (stereo unspecified) [Amisulpride] (compound 10 µM) are 0.37, 0.58 and 0.83.
Consider `CC(COc1ccccc1)N(CCCl)Cc1ccccc1` (stereo unspecified) [Phenoxybenzamine (hydrochloride)] (compound 10 µM), for which the “phospho-S6 immunofluorescence (z-score)” value runs as follows: (co-treatment: GDC0941 450 nM) 0.33; (co-treatment: lapatinib 1 uM) -0.04; (co-treatment: vehicle) 0.39.
On the same counts, the results for `CN(C)CCN(Cc1ccccc1)c1ccccn1` [Tripelennamine (hydrochloride)] (compound 10 µM) are -0.07, -0.31 and -0.41.
On the same counts, the results for `OC[C@H]1O[C@@H](n2cnc3c(NCc4ccc(O)cc4)ncnc32)[C@H](O)[C@@H]1O` [N6-(4-Hydroxybenzyl)adenosine] (compound 10 µM) are -0.95, 1.31 and 0.96.
With `CCCN[C@@H]1CCc2nc(N)sc2C1` [Dexpramipexole (dihydrochloride)] (compound 10 µM), the “phospho-S6 immunofluorescence (z-score)” value (co-treatment: GDC0941 450 nM) is 1.16, the “phospho-S6 immunofluorescence (z-score)” value (co-treatment: lapatinib 1 uM) worked out at 0.15 and the “phospho-S6 immunofluorescence (z-score)” value (co-treatment: vehicle) was found to be 0.4.
On the same counts, the results for `C[C@H]1C[C@@H]2[C@H]([C@@H](O)C[C@@]3(C)[C@H]2CC[C@]3(O)C(=O)CO)[C@@]2(C)C=CC(=O)C=C12` [Methylprednisolone] (compound 10 µM) are 0.3, 3.09 and 0.51.
On the same counts, the results for `CCNC(=O)[C@H]1O[C@@H](n2cnc3c(N)nc(NCCc4ccc(CCC(=O)O)cc4)nc32)[C@H](O)[C@@H]1O` (compound 10 µM) are 0.05, 1.28 and -0.14.
On the same counts, the results for `CNC(=C[N+](=O)[O-])NCCSCc1ccc(CN(C)C)o1` [Ranitidine (hydrochloride)] (compound 10 µM) are 0.47, 0.54 and 0.29.
Take `CC(C)N(CC[C@H](c1ccccc1)c1cc(CO)ccc1O)C(C)C` [(R)-5-Hydroxymethyl Tolterodine] (compound 10 µM): the “phospho-S6 immunofluorescence (z-score)” value reads like this: (co-treatment: GDC0941 450 nM) 0.35; (co-treatment: lapatinib 1 uM) 0.44; (co-treatment: vehicle) 0.11.
On the same counts, the results for `Cc1ccc(NC(=S)NNc2c([N+](=O)[O-])cc(C(F)(F)F)cc2[N+](=O)[O-])cc1Cl` (compound 10 µM) are 0.79, -0.44 and -0.73.
On the same counts, the results for `C[C@H]1C[C@H]2[C@@H]3CCC4=CC(=O)C=C[C@]4(C)[C@H]3C(=O)C[C@]2(C)[C@@]1(O)C(=O)CO` [Meprednisone] (compound 10 µM) are 0.11, -0.5 and -0.52.
On the same counts, the results for `COCCCN1CCC(NC(=O)c2cc(Cl)c(N)c3c2OCC3)CC1` [Prucalopride (succinate)] (compound 10 µM) are -1.08, -0.3 and -1.84.
With `NCCc1c[nH]cn1` [Histamine (phosphate)] (compound 10 µM), the “phospho-S6 immunofluorescence (z-score)” value (co-treatment: GDC0941 450 nM) is -0.41, the “phospho-S6 immunofluorescence (z-score)” value (co-treatment: lapatinib 1 uM) was -0.13 and the “phospho-S6 immunofluorescence (z-score)” value (co-treatment: vehicle) worked out at 0.1.
On the same counts, the results for `COc1ccc2c(c1)c(CC(=O)N1CCOCC1)c(C)n2C(=O)c1ccc(Cl)cc1` (compound 10 µM) are -3.35, -6.12 and -6.12.

The values are drawn from the supplement of paper PMC7411640.
